Data taken from PubChem BioAssay (NCATS).
Records with an inconclusive call do not appear. Calls of active or inactive are those of the source. Unless noted, calls come from the whole dose curve; as a rule, active = well fitted curve in the direction sought with a large enough effect; inconclusive = small, poorly fitted or top-dose-only effect, or another doubt; inactive = no such curve, though single readings can be large; an effect the other way counts as inactive or inconclusive.

Legend:
[1] = qHTS drug screen for cell cycle checkpoint inhibitors in PARPi-resistant BRCA-mutant ovarian cancer cell lines. (AID 1963452; calls by dose curve); settings: PEO1/OlaR viability, CellTiter-Glo luminescence, 96 h, stronger effect = lower value
In short: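 PEO1, PEO4 and PEO1/OlaR ovarian cancer cells, 600 per well, exposed 96 h at 37C to a dilution series. Viability read by CellTiter-Glo luminescence, normalized to DMSO and empty wells; activity summarized as Z-AUC.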

[2] = qHTS profiling for inhibitors of Plasmodium falciparum proliferation (AID 504749);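 note: 0% = DMSO vehicle and full inhibition = artemisinin control; nearly all actives have a fitted effect of over 60% in size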; settings: P. falciparum in erythrocytes, SYBR Green DNA, 72 h; series mostly up to 28.7 µM
In short: (§1)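 P. falciparum-infected erythrocytes (0.3% parasitemia, 2.5% hematocrit) incubated with compound 72 h at 37 C, 5% CO2. Parasite DNA detected by SYBR Green after lysis, overnight at room temperature; normalised to 0.29 uM artemisinin and DMSO.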

[3] = tested on: 3D7; experiment: as above; settings: P. falciparum in erythrocytes, SYBR Green DNA, 72 h; series mostly up to 28.7 µM
In short: as §1

[4] = tested on: 7G8; experiment: as above; settings: P. falciparum in erythrocytes, SYBR Green DNA, 72 h; series mostly up to 28.7 µM
In short: as §1

[5] = tested on: AA1029; experiment: as above; settings: P. falciparum in erythrocytes, SYBR Green DNA, 72 h; series mostly up to 28.7 µM
In short: as §1

[6] = tested on: AS120; experiment: as above; settings: P. falciparum in erythrocytes, SYBR Green DNA, 72 h; series mostly up to 28.7 µM
In short: as §1

[7] = tested on: ATS95; experiment: as above; settings: P. falciparum in erythrocytes, SYBR Green DNA, 72 h; series mostly up to 28.7 µM
In short: as §1

[8] = tested on: C2A; experiment: as above; settings: P. falciparum in erythrocytes, SYBR Green DNA, 72 h; series mostly up to 28.7 µM
In short: as §1

[9] = tested on: CP185; experiment: as above; settings: P. falciparum in erythrocytes, SYBR Green DNA, 72 h; series mostly up to 28.7 µM
In short: as §1

[10] = tested on: CP191; experiment: as above; settings: P. falciparum in erythrocytes, SYBR Green DNA, 72 h; series mostly up to 28.7 µM
In short: as §1

[11] = tested on: CP192; experiment: as above; settings: P. falciparum in erythrocytes, SYBR Green DNA, 72 h; series mostly up to 28.7 µM
In short: as §1

[12] = tested on: CP194; experiment: as above; settings: P. falciparum in erythrocytes, SYBR Green DNA, 72 h; series mostly up to 28.7 µM
In short: as §1

[13] = tested on: CP201; experiment: as above; settings: P. falciparum in erythrocytes, SYBR Green DNA, 72 h; series mostly up to 28.7 µM
In short: as §1

[14] = tested on: CP203; experiment: as above; settings: P. falciparum in erythrocytes, SYBR Green DNA, 72 h; series mostly up to 28.7 µM
In short: as §1

[15] = tested on: CP211; experiment: as above; settings: P. falciparum in erythrocytes, SYBR Green DNA, 72 h; series mostly up to 28.7 µM
In short: as §1

[16] = tested on: ATS189; experiment: as above; settings: P. falciparum in erythrocytes, SYBR Green DNA, 72 h; series mostly up to 28.7 µM
In short: as §1

[17] = Dual reporter qHTS for agonist of Pregnane X Receptor (hPXR) against the NCATS DSHEA and TCM libraries: Fluorescence readout (AID 1920058); settings: PXR dual reporter cells; series mostly up to 40 µM; note: 0% is about no effect
In short: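 hPXR-Luc HepG2 cells, 2000/well in charcoal-stripped serum, attached 5 h, dosed for ~24 h at 37 °C. Fluorescence read is CellTiter-Fluor viability (Ex/Em 405/540 nm); rifampicin positive, tetraoctyl ammonium bromide (92 µM) cytotoxicity controls.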

[18] = target: Nuclear receptor subfamily 1 group I member 2 (Homo sapiens) (UniProt O75469); experiment: Dual reporter qHTS for agonist of Pregnane X Receptor (hPXR) against the NCATS DSHEA and TCM libraries: Luminescence readout (AID 1920059); settings: hPXR dual reporter cells, luciferase luminescence agonist; series mostly up to 22 µM; note: potency is the fitted concentration of half-maximal effect
In short: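 hPXR-Luc HepG2 cells, 2000/well in 5% charcoal-stripped FBS medium, attached 5 h, then exposed 24 h at 37C to compounds. Viability by CellTiter-Fluor, then luciferase luminescence with ONE-Glo.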

[19] = target: Nuclear receptor subfamily 1 group I member 2 (Homo sapiens) (UniProt O75469); experiment: Dual reporter qHTS for antagonist of Pregnane X Receptor (hPXR) against the NCATS DSHEA and TCM libraries: Luminescence Readout (AID 1920060); settings: hPXR dual reporter cells, luciferase luminescence, antagonist mode; series mostly up to 40 µM;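 note: HepG2 cells carrying hPXR luciferase reporter stimulated with rifampicin at 2 µM; 0% is about no effect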
In short: (§2)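 In antagonist mode, 2 uM rifampicin was added to hPXR-Luc HepG2 cells alongside test substances, incubated 24 h at 37 C; luminescence gave reporter activity, and CellTiter-Fluor fluorescence (405/540 nm) gave viability.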

[20] = Dual reporter qHTS for antagonist of Pregnane X Receptor (hPXR) against the NCATS DSHEA and TCM libraries: Fluorescence Readout (AID 1920061); settings: PXR dual reporter cells, antagonist mode; series mostly up to 40 µM; note: 0% is about no effect
In short: as §2

[21] = measured here: PEO1 parental Z-AUC

Sequence of Nuclear receptor subfamily 1 group I member 2 (Homo sapiens) (O75469 whole entry, looked up): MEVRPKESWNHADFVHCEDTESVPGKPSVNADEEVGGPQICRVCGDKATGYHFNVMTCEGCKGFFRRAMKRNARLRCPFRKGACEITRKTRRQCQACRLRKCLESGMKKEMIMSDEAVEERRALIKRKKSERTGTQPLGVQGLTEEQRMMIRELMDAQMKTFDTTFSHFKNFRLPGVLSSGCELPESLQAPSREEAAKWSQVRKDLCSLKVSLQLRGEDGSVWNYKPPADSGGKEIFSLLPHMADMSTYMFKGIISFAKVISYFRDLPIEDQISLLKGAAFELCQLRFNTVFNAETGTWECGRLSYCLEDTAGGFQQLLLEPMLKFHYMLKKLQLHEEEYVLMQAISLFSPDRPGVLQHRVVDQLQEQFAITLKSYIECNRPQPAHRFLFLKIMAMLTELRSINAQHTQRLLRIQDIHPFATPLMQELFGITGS

C[C@@H]1O[C@@H](O[C@@H]2\C=C/C=C\C=C/C=C\C[C@H](C)OC(=O)/C=C\[C@H]3O[C@@H]3C[C@H](O)C[C@]3(O)C[C@@H](O)[C@@H](C(=O)O)[C@H](C2)O3)[C@H](O)[C@H](N)[C@@H]1O
Z-AUC [1]: 1.98 (inactive) | Z-AUC [1, 21]: 1.57 | Z-AUC ([1]; measured here: PEO4 Z-AUC): 1.97

COc1cccc2c1c(O)c(C(=O)N(C)c1ccc(C(F)(F)F)cc1)c(=O)n2C
Z-AUC [1]: 0.835 (inactive) | Z-AUC [1, 21]: 0.409 | Z-AUC ([1]; measured here: PEO4 Z-AUC): 0.643

Nc1ncnc2c1C(=O)N(c1ccc(C3CCC(CC(=O)O)CC3)cc1)CCO2 (centres undefined)
Z-AUC [1]: 0.276 (inactive) | Z-AUC [1, 21]: 0.0726 | Z-AUC ([1]; measured here: PEO4 Z-AUC): 0.138

CCc1cccc2c3c([nH]c12)[C@@](CC)(CC(=O)O)OCC3
outcome [2]: inactive | outcome [3]: inactive | outcome [4]: inactive | outcome [5]: inactive | outcome [6]: inactive | outcome [7]: inactive | outcome [8]: inactive | outcome [9]: inactive | outcome [10]: inactive | outcome [11]: inactive | outcome [12]: inactive | outcome [13]: inactive | outcome [14]: inactive | outcome [15]: inactive

Cc1nc(-c2cccnc2)sc1C(=O)Nc1ccccc1-c1cn2c(CN3CCOCC3)csc2n1
Z-AUC [1]: 0.405 (inactive) | Z-AUC [1, 21]: -0.0743 | Z-AUC ([1]; measured here: PEO4 Z-AUC): 0.19

CCC(CC)CC1(C(=O)Nc2ccccc2SC(=O)C(C)C)CCCCC1
Z-AUC [1]: -0.732 (inactive) | Z-AUC [1, 21]: -0.887 | Z-AUC ([1]; measured here: PEO4 Z-AUC): -0.923

Cc1noc2c1-c1ccccc1C(c1ccc(Cl)cc1)=N[C@H]2CC(N)=O
Z-AUC [1]: -0.193 (inactive) | Z-AUC [1, 21]: -0.00939 | Z-AUC ([1]; measured here: PEO4 Z-AUC): -0.463

Cc1cccc(-c2nn3c(c2-c2ccnc4ccc(C(N)=O)cc24)CCC3)n1
Z-AUC [1]: 1.11 (inactive) | Z-AUC [1, 21]: 0.368 | Z-AUC ([1]; measured here: PEO4 Z-AUC): 0.508

O=C(COCC(=O)N1CCN(C(c2ccccc2)c2ccccc2)CC1)Nc1ccc(Cl)cc1C(=O)O
Z-AUC [1]: 1.8 (inactive) | Z-AUC [1, 21]: 1.44 | Z-AUC ([1]; measured here: PEO4 Z-AUC): 1.34

CCOC(=O)C(CCc1ccccc1)NC(C)C(=O)N1Cc2ccccc2CC1C(=O)O (centres undefined)
outcome [2]: inactive | outcome [3]: inactive | outcome [4]: inactive | outcome [5]: inactive | outcome [6]: inactive | outcome [16]: inactive | outcome [7]: inactive | outcome [8]: inactive | outcome [9]: inactive | outcome [10]: inactive | outcome [11]: inactive | outcome [12]: inactive | outcome [13]: inactive | outcome [14]: inactive | outcome [15]: inactive

COCCCc1sc(-c2ccccc2)nc1C(=O)Nc1ccccc1-c1nc2cc(CN3CCCC3)cnc2s1
Z-AUC [1]: 0.0751 (inactive) | Z-AUC [1, 21]: -0.146 | Z-AUC ([1]; measured here: PEO4 Z-AUC): 0.43

O=C1NC(=O)/C(=C/c2cccc(C(F)(F)F)c2)S1
Z-AUC [1]: 0.536 (inactive) | Z-AUC [1, 21]: 0.151 | Z-AUC ([1]; measured here: PEO4 Z-AUC): 0.0196

CC(C)N(CCCNC(=O)Nc1ccc(C(C)(C)C)cc1)C[C@H]1O[C@@H](n2ccc3c(N)ncnc32)[C@H](O)[C@@H]1O
Z-AUC [1]: -0.352 (inactive) | Z-AUC [1, 21]: -0.286 | Z-AUC ([1]; measured here: PEO4 Z-AUC): -0.377

CC(=O)O[C@@H]1C[C@@H](C)[C@](O)(CCC2=CC(=O)OC2)[C@@]2(C)CCCC(C)(C)C12 (some centres undefined)
outcome [17]: inactive | Potency [18]: 12.6 µM (active) | outcome [19]: inactive | outcome [20]: inactive

Cc1c(F)cc(C(=O)NC2CC2)cc1-c1ccc(C(=O)NCC(C)(C)C)cn1
Z-AUC [1]: 0.819 (inactive) | Z-AUC [1, 21]: 0.354 | Z-AUC ([1]; measured here: PEO4 Z-AUC): 0.681

CC(C)[C@](O)(c1ccc2cc(OC(F)F)c(OC(F)F)cc2c1)c1cn[nH]n1
Z-AUC [1]: -0.262 (inactive) | Z-AUC [1, 21]: -0.434 | Z-AUC ([1]; measured here: PEO4 Z-AUC): -0.604

Cc1ncc(Cl)cc1NCc1ccc(C(=O)NC(CC2CCCC2)C(=O)NC2CC2)s1 (centres undefined)
Z-AUC [1]: -0.347 (inactive) | Z-AUC [1, 21]: -0.204 | Z-AUC ([1]; measured here: PEO4 Z-AUC): 0.18

Cc1ccccc1-n1nc(-c2c(-c3ccc(F)cc3)nn3c2NC[C@@H](CO)C3)ccc1=O
Z-AUC [1]: 0.0215 (inactive) | Z-AUC [1, 21]: 0.2 | Z-AUC ([1]; measured here: PEO4 Z-AUC): 0.209

N#Cc1cccc(-c2c[nH]c3ncnc(N4CCOCC4)c23)c1
Z-AUC [1]: 0.0885 (inactive) | Z-AUC [1, 21]: 0.762 | Z-AUC ([1]; measured here: PEO4 Z-AUC): 0.859

Cn1cc(-c2c[nH]c3ncnc(N4CCOCC4)c23)cn1
Z-AUC [1]: 1.31 (inactive) | Z-AUC [1, 21]: 1.65 | Z-AUC ([1]; measured here: PEO4 Z-AUC): 1.56
